MK inhibit = S. pneumoniae mevalonate kinase inhibition. purified MK, PK/LDH-coupled NADH absorbance 340 nm. inhibition, % at 10 µM. 0.48% of 65,000 active. AID 555;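 active = ranked among the strongest by inhibition in the single 10 µM screen, a fixed top-ranked set picked for dose follow-up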
Spn PMK inh = inhibitors of Streptococcus pneumoniae phosphomevalonate kinase. purified PMK, PK/LDH-coupled NADH absorbance 340 nm. AID 539. 0.49% of 65,000 active. inhibition, % at 10 µM;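 active = top-ranked compounds by inhibition in the single 10 µM screen, taking a fixed number of the strongest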;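 note: 0% = full reaction with DMSO carrier and 100% = background rate without enzyme reaction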
DPM-DC inhibit = inhibitors of Streptococcus pneumoniae diphosphomevalonate decarboxylase | calls only at 10 µM | 0.49% of 65,000 active | AID 556 | purified DPM-DC, PK/LDH coupled NADH fluorescence;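 active = the 320 compounds with the highest percent inhibition in the single-dose primary screen, excluding strongly autofluorescent ones, cut at about 32% in these data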;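 note: kinetic rate of NADH fluorescence loss reporting ADP formed by the decarboxylase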
Fluor 339 460 = intrinsic fluorescence of library compounds, ex339/em460 – biochemical, MLSMR library, data from DPM-DC assay, artefact control, profiling panel. fluorescence fold increase at 10 µM. 5.5% of 65,000 active. compound autofluorescence, ex339/em460 nm, NADH buffer; stronger effect = higher value; 1 = no-compound wells, NADH background;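 active = at 10 µM, mean starting fluorescence two-fold or more over control wells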;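 note: signal is the first read of a kinetic run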
NADH coupling = blocks coupling enzymes of NAD/NADH assays; coupled PK/LDH NADH assays, four targets; IC50, µM (top dose mostly 10 µM), inactives show top-dose inhibition; 0.02% of 65,000 active; AID 774;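 active = single-dose screening hits from any of four coupled enzyme assays that gave an IC50 when retested across doses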;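 note: the DPM-DC format reads NADH fluorescence rather than 340 nm absorbance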
A340 absorber = compound absorbs light at 340 nm; compound absorbance at 340 nm, fold over control; fold change at 10 µM; 65,000 tested, under 10 active;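 active = at 10 µM dose, initial 340 nm absorbance at least 2 fold that of control wells; inactive = change under 2 fold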;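 note: initial absorbance extrapolated from kinetic A340 decline of NADH oxidation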
* hit, by the source's call; i = inactive; · = no result shown; + = active, no number. Most compounds without a hit are left out; they make up all but 6.5% or so of the library.

SMILES	MK inhibit	Spn PMK inh	DPM-DC inhibit	Fluor 339 460	NADH coupling	A340 absorber
CCCNC(=O)N1CCN(c2nc(C(C)C)c3c(c2C#N)CC(C)(C)OC3)CC1	4	5	i	1.8	9%	1
COC(=O)c1cc2c(C)nn(-c3ccccc3)c2s1	11	7	i	1.6	6%	1
CCN(CC)c1nc(C)c2c(c1C#N)CC(C)(C)OC2	0	11	i	1.9	11%	1
O=C(C(c1ccccc1)c1ccccc1)N1CCN(Cc2ccccn2)CC1	52*	2	i	1	6%	1.1
COc1ccc(-n2nc(C(=O)NCC(=O)NCC3CCCO3)c3ccccc3c2=O)c(OC)c1 (centres undefined)	5	3	i	1.1	3%	1
CN1CCc2c(sc3c2c(=O)n(-c2ccccc2)c2nnc(SCc4ccccc4)n32)C1	21	0	i	1.1	5%	0.98
CCCCNC(=O)c1cccc(C(=O)NCCCC)c1	10	6	i	1.1	5%	1
COC(=O)c1ccccc1S(=O)(=O)Nc1ccc(OC)nc1	4	11	i	1.1	5%	0.97
Cc1ccc2cccc(OCC(=O)NCc3ccco3)c2n1	0	9	i	1.1	3%	0.99
Nc1cc(C(F)(F)F)ccc1C(=O)O	0	19	·	2.1*	10%	1.1
COc1ccc2c(c1)CCc1cc(C(=O)N3CCN(c4ccc(N5CCOCC5)nn4)CC3)sc1-2	15	11	·	2.5*	6%	1
Cn1c(Br)nc2c1c(=O)n(CC(O)COc1ccccc1)c(=O)n2C (centres undefined)	20	9	i	1	10%	0.99
O=c1c2ccccc2ncn1Cc1nc2ccccc2s1	7	0	i	1.1	2%	1.1
Cc1cccc(N2CCN(C(=O)C3CCCN(S(=O)(=O)c4cccc5cccnc45)C3)CC2)c1C (centres undefined)	10	20	i	1.1	11%	1
CCCCN(C)CCNC(=O)c1c[nH]c2ccc(S(=O)(=O)N(CC)CC)cc2c1=O	0	19	i	3.2*	13%	1.1
COc1ccc(-c2ncc3ccccn23)cc1	12	11	·	3.2*	12%	1.1
CN(C)S(=O)(=O)c1ccc(/C(O)=C2/C(=O)C(=O)N(CCN3CCCCC3)C2c2cccnc2)cc1 (centres undefined)	9	1	i	1	2%	1.1
CCCCc1c(O)n2c(nc3ccccc32)[nH]c1=O	4	0	i	1	1%	1
OC1(c2cccc(C(F)(F)F)c2)CCN(c2ncnc3c2[nH]c2ccc(F)cc23)CC1	7	1	i	2.5*	4%	1.1
O=C(O)c1cc2c([nH]c1=O)CCCC2	6	11	·	2.3*	4%	1
O=C(O)c1ccccc1NCc1ccncc1	12	2	i	2*	8%	1
Cc1nn(-c2ccccc2)c2sc(C(=O)OCn3nnc4ccccc4c3=O)cc12	0	3	i	1.1	1%	1
Cc1nn2c(N3CCN(c4ccccn4)CC3)cc(C(C)C)nc2c1-c1ccccc1	5	4	i	3.1*	9%	1
Cc1cc(C)c(S(=O)(=O)n2nc(C)c(Br)c2C)c(C)c1	4	4	i	1.1	3%	1
CCCCCn1c(=NC(C)=O)c(C#N)cc2c(=O)n3cccc(C)c3nc21	0	10	·	3.6*	5%	1.1
SMILES	MK inhibit	Spn PMK inh	DPM-DC inhibit	Fluor 339 460	NADH coupling	A340 absorber
Cc1cc(NC(=O)c2cc3nc(C4CC4)cc(C(F)(F)F)n3n2)no1	2	2	i	1.3	1%	1.1
C=CCN(CC=C)c1nc2ccccc2nc1C(C#N)C(=O)OCCOC (centres undefined)	5	7	i	2.2*	10%	1
Cc1cc(NC(=O)CSc2nnnn2C2CCCC2)no1	9	14	i	2.8*	17%	1.1
Cc1ccc2c(c1)C(N1CCCC1=O)CC(c1ccco1)N2 (centres undefined)	5	0	i	2.6*	1%	1
Cc1nnc2sc(-c3ccc(NC(=O)c4cccnc4)cc3)nn12	18	11	i	1.1	10%	1.1
Cc1ccc(CNc2ccc(N3CCOCC3)c(C(=O)O)c2)s1	3	0	i	2.4*	4%	1
CC(C)CC(c1nnnn1Cc1ccccc1)N1CCN(C(=O)c2ccco2)CC1 (centres undefined)	0	14	i	0.89	7%	0.99
COc1ccc(-c2cc(C(F)(F)F)n3nc(C(=O)NCc4ccco4)cc3n2)cc1	0	0	·	2.2*	0%	1.1
COc1cc(CN2CCN(c3cccc(C)c3C)CC2)cc(OC)c1O	51*	0	i	1.1	17%	1.1
N#Cc1cc2c(nc1SCc1cccnc1)CCCCC2	8	0	i	1.1	3%	1.1
CS(=O)(=O)N1CCN(C(=O)c2cc(-c3cccs3)nc3ccccc23)CC1	11	3	·	3.9*	7%	1.1
Cc1nc2sc3c(c2c2nc(-c4ccco4)nn12)CC(C)(C)OC3	5	8	i	1.1	5%	1
COc1ccc2c(C)cc(=O)oc2c1C	7	9	·	2.1*	8%	1.1
CC1=C(C)C(=O)NC(Nc2nc(C)c3cc(C)cc(C)c3n2)N1 (centres undefined)	5	5	i	0.99	2%	1
Cc1ccc2[nH]c3c(c2c1)CN(C(=O)CN1CCN(c2ccccc2F)CC1)CC3	5	0	i	1.1	2%	1
CCCN1C(=O)c2ccccc2NC1c1ccc(OC)cc1O (centres undefined)	5	13	·	5*	9%	1
Nc1nc2c(c3c1c(=O)oc1ccccc13)CCCCC2	4	12	·	2.2*	8%	1.1
CCN(CC)S(=O)(=O)c1ccc2oc(C(=O)Nc3ccc(OC)cc3OC)c(C)c2c1	0	9	i	1.2	12%	1
COc1ccc(S(=O)(=O)NCCCN2CCOCC2)c2ccccc12	9	6	i	1.1	3%	0.99
Cc1cc(NCCN2CCOCC2)n2ncc(-c3ccc(Cl)cc3)c2n1	14	5	·	3.3*	10%	1
Cc1cc(C)n2cc(CSc3nnnn3-c3ccccc3C)nc2n1	4	17	i	2.1*	7%	1
COCCn1nnnc1C(c1cc2cc(C)ccc2[nH]c1=O)N1CCCCCC1 (centres undefined)	9	13	i	1.4	9%	1.1
Cc1ccc2c(CSc3nc4ccccc4c(=O)n3CCCO)cc(=O)oc2c1	0	13	i	1	4%	1
COc1ccc2oc(-c3ccccc3)c(C(N)=O)c2c1	4	0	·	2.1*	2%	1.1
CC(C)C(c1nnnn1C1CCCC1)N1CCN(C(=O)c2ccco2)CC1 (centres undefined)	6	10	i	1.1	3%	1
CCOC(=O)N1CCN(C(=O)c2cn(CC)c3cc(N4CCN(C)CC4)c(F)cc3c2=O)CC1	5	18	+	1.9	9%	1

Screens as filed in PubChem.
